Many of the other results were omitted from the sample, so hits are more common in it than they were.
FECH inh: human FECH heme synthesis enzyme inhibition | purified FECH, Ni-mesoporphyrin absorbance 550 nm | 3.3% of 20,000 active | P22830 | calls only at 10 µM (by protocol);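 active = enzyme reaction rate more than 3 SD below the solvent-only control wells on the same plate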;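 note: lower slope than DMSO wells means FECH inhibition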
Target sequence (P22830 whole entry, looked up): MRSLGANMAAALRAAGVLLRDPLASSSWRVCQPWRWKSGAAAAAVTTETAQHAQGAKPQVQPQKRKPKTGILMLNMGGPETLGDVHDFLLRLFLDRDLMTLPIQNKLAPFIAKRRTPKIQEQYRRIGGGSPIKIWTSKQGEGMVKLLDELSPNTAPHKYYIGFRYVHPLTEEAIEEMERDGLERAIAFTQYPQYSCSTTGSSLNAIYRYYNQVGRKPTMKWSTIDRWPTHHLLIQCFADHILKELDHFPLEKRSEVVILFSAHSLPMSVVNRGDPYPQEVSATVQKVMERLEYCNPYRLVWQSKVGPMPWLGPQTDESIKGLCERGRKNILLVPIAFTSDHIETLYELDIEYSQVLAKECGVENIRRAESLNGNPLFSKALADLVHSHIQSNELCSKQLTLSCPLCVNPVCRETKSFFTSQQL
An asterisk follows results filed as active.

Results for Cc1ccn2c(=O)cc(COc3cccc(NC(=O)COc4ccccc4Cl)c3)nc2c1 ?
FECH inh: inactive

Results for CC(C)c1nc(CNC(=O)c2ccc(-c3cccnc3)nc2)no1 ?
FECH inh: inactive

How did CCn1ccnc1CN(C)c1cc(C2CCNCC2)nc(C)n1 do in these assays?
FECH inh: inactive

What do the screens show for `CCCc1c(C)nc2ncnn2c1Sc1ccc(NC(=O)c2ccccc2OCC)cc1`?
FECH inh: active

Results for C=CCN(Cc1ccccc1OC)C(C)=O ?
FECH inh: inactive

What do the screens show for `O=C1CN(Cc2cccc(C(F)(F)F)c2)S(=O)(=O)c2ccccc2N1Cc1ccccc1`?
FECH inh: inactive

Results for CCc1nnsc1C(=O)N1CCc2[nH]nc(-c3cccc(OC)c3)c2C1 ?
FECH inh: inactive

Results for Cc1ccc(C2=CC(c3c(F)cccc3Cl)n3nc(NC(=O)CCc4ccccc4)nc3N2)cc1 (centres undefined) ?
FECH inh: inactive

How did CCCc1cc(Sc2ccc(NC(=O)c3ccc4c(c3)OCO4)cc2)n2ncnc2n1 do in these assays?
FECH inh: inactive

What do the screens show for `c1ccc(-n2ncc3c(Nc4ccc5c(c4)OCO5)nc(NCc4cccnc4)nc32)cc1`?
FECH inh: inactive

Results for CNc1nc(CN2CCCC(N3CCCC3=O)C2)cs1 (centres undefined) ?
FECH inh: inactive

How did O=C(NCC1CCCCO1)c1cc(COc2c(F)cccc2F)on1 (centres undefined) do in these assays?
FECH inh: inactive

Results for Cc1ccc(CNC(=O)CN2CCN(Cc3ccc(F)cc3Cl)S2(=O)=O)cc1 ?
FECH inh: inactive

Results for CCc1nc2cccnc2n1CCN1CCNCC1 ?
FECH inh: inactive

What do the screens show for `O=C(Nc1ccc(Br)cc1F)N1CCC(n2cnc3cccnc32)CC1`?
FECH inh: active

Results for Cc1ccccc1NCc1cc(=O)n2[nH]c(NCc3ccccc3)nc2n1 ?
FECH inh: active

What do the screens show for `NC(=O)c1csc(N2CCCC(c3[nH]ncc3-c3ccc(F)cc3)C2)n1` (centres undefined)?
FECH inh: inactive

What do the screens show for `Cc1cccc(-c2nc3nc(CN4CCCCCC4)cc(=O)n3[nH]2)c1`?
FECH inh: inactive

Results for c1ccc2c(CN3CCCCC3CCn3ccnc3)ccnc2c1 (centres undefined) ?
FECH inh: active

Results for CCc1ccccc1NC(=O)CCNC1CCSC1 (centres undefined) ?
FECH inh: inactive

What do the screens show for `CCCc1c(C)nc2ncnn2c1Sc1ccc(NC(=O)Cc2ccc(OC)cc2)cc1`?
FECH inh: inactive

What do the screens show for `CCN1C(=O)C2(c3ccccc31)C(C(=O)Nc1cc(C)cc(C)c1)CC1CSCN12` (centres undefined)?
FECH inh: inactive

What do the screens show for `Cn1c(=O)c(C(=O)Nc2ccc(Cl)cc2)nc2ccccc21`?
FECH inh: inactive

What do the screens show for `O=c1cc(CNc2cccc(Cl)c2)nc2nc(NCc3ccccc3)[nH]n12`?
FECH inh: inactive

What do the screens show for `Cc1ccc(C(C(=O)NCCN2CCCOC2=O)N(C)C)cc1` (centres undefined)?
FECH inh: active

What do the screens show for `Cc1cccc(CN2CCN(CC(=O)Nc3c(C)cc(C)cc3C)S2(=O)=O)c1`?
FECH inh: inactive

Results for COC(=O)c1ccc(-c2c(NCc3ccccc3)oc3c2c(=O)n(C)c(=O)n3C)cc1 ?
FECH inh: inactive

How did CCc1c(C)nc2ncnn2c1Sc1ccc(NC(=O)c2ccccc2C)cc1 do in these assays?
FECH inh: active

Results for Cc1cc(C)c(NC(=O)CN2CCN(Cc3ccc(F)cc3)S2(=O)=O)c(C)c1 ?
FECH inh: active

What do the screens show for `CCCC(C)CN1CCC(n2cc(CN(C)C)nn2)CC1` (centres undefined)?
FECH inh: active

How did CC(=O)N1c2ccc(S(=O)(=O)N3CCCCC3)cc2CC1C(=O)Nc1ccncc1 (centres undefined) do in these assays?
FECH inh: inactive

What do the screens show for `CCCNC(=O)c1ccc(Cn2c(=O)c3cc(OC)c(OC)cc3n(CC(=O)NC(C)CC)c2=O)cc1` (centres undefined)?
FECH inh: inactive

Results for Cc1ccc(C)c(CN2CC(=O)N(Cc3cccc(C(F)(F)F)c3)c3ccccc3S2(=O)=O)c1 ?
FECH inh: inactive

What do the screens show for `Cc1ccc(S(=O)(=O)N2CCN(Cc3nc4cccnc4n3-c3cccc(F)c3)CC2)cc1`?
FECH inh: inactive

What do the screens show for `COc1ccc(C(=O)N(Cc2nc3nc(C)cc(C)n3n2)c2cccc(C)c2)cc1`?
FECH inh: active

Results for CC1c2cccn2CCN1C(=O)c1ccc(C#CC(C)(C)O)o1 (centres undefined) ?
FECH inh: inactive

Results for NS(=O)(=O)c1ccc2nc(NC(=O)CS(=O)(=O)c3ccc(Cl)cc3)sc2c1 ?
FECH inh: inactive

How did COc1cccc(-c2cc(N3CCN(S(=O)(=O)c4c(C)noc4C)CC3)ncn2)c1 do in these assays?
FECH inh: active

Results for Cc1ccc(NC2=NC(C(=O)Nc3ccccc3C(F)(F)F)CC(=O)N2)cc1 (centres undefined) ?
FECH inh: inactive

How did COc1ccc(OC)c(S(=O)(=O)NCCn2c(-c3ccc(C)cc3)nc3cccnc32)c1 do in these assays?
FECH inh: inactive

How did O=C1C2CCCCC2C(=O)N1c1nc2n(n1)C(c1ccccc1)C=C(c1ccccc1)N2 (centres undefined) do in these assays?
FECH inh: inactive

Results for Fc1ccc(Nc2nc(NCc3ccco3)nc3c2cnn3-c2ccccc2)cc1 ?
FECH inh: inactive

What do the screens show for `CCN1C(SCC(=O)Nc2ccc(F)c(Cl)c2)=NS(=O)(=O)c2ccccc21`?
FECH inh: active

What do the screens show for `Cc1cc(C)n(CCC(=O)N(C)Cc2noc(CC(C)C)n2)c(=O)n1`?
FECH inh: inactive

Results for CCOC(=O)Cc1ccc(NC(=O)Nc2c(C)nc3nc[nH]n3c2=O)cc1 ?
FECH inh: inactive

What do the screens show for `COC(=O)c1cc2ccsc2n1CC(=O)Nc1c(C)cccc1C`?
FECH inh: inactive

How did CC(=O)Nc1nc2n(n1)C(c1c(F)cccc1Cl)C=C(c1ccc(C)cc1)N2 (centres undefined) do in these assays?
FECH inh: inactive

How did CCC1=C(c2ccc(OC)cc2)S(=O)(=O)N(CC(=O)NCc2ccccc2F)C1=O do in these assays?
FECH inh: inactive

What do the screens show for `Cc1cccc(CN2CCN(CC(=O)Nc3c(C)cccc3C)S2(=O)=O)c1`?
FECH inh: inactive

How did O=C(c1cc2ccccc2[nH]1)N1CCC(N2CCCC(C(=O)N3CCCC3)C2)CC1 (centres undefined) do in these assays?
FECH inh: inactive

How did CCC(C)N(CC1=CCN(Cc2ncccn2)CC1)C(C)=O (centres undefined) do in these assays?
FECH inh: inactive

How did CCOc1ccc(S(=O)(=O)NCCn2c(-c3ccc(F)cc3)nc3cccnc32)cc1 do in these assays?
FECH inh: inactive

Results for CNC(=O)c1c(NC(=O)C(C)n2cncn2)sc2c1CCCC2 (centres undefined) ?
FECH inh: inactive

How did CCc1ccc2c(c1)-c1ccccc1S(=O)(=O)N2CC(=O)Nc1ccc(NC(C)=O)cc1 do in these assays?
FECH inh: inactive

Results for O=C(NCc1ccccc1)c1nc[nH]c1C(=O)N1CCCCC1 ?
FECH inh: inactive

Results for O=C1CN(Cc2ccccc2Cl)S(=O)(=O)c2ccccc2N1Cc1cccc(C(F)(F)F)c1 ?
FECH inh: inactive

What do the screens show for `Cc1c(Cl)cccc1NCc1cc(=O)n2[nH]c(-c3ccc(C(C)(C)C)cc3)nc2n1`?
FECH inh: inactive

How did O=C(CCCc1c[nH]c2ccccc12)N1CCCC2(CCNCC2)CC1 do in these assays?
FECH inh: inactive

Results for CCc1nc2cccnc2n1C1CCN(S(=O)(=O)Cc2ccccc2)CC1 ?
FECH inh: inactive

How did CCc1ccc2c(c1)-c1ccccc1S(=O)(=O)N2CC(=O)NCc1cccnc1 do in these assays?
FECH inh: active

From PubChem BioAssay
